Results filed as inconclusive are left out. Activity calls are given as the source filed them. Unless noted, calls come from the whole dose curve; as a rule, active = well fitted curve in either direction with a large enough effect (not every such curve was filed as active); inconclusive = small, poorly fitted or top-dose-only effect, or another doubt; inactive = flat fitted curve, though single readings scatter.
Experiments:
[1] = target: Lysosomal acid glucosylceramidase (Homo sapiens) (UniProt P04062); test: Glucocerebrosidase-p2 (AID 348; in the data active = potency below about 10 µM; note: potency is the fitted concentration of half-maximal effect); details: purified GBA, blue fluorogenic substrate, 40 min
Method in brief: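 Normal human glucocerebrosidase (0.2 nM) with blue fluorogenic substrate (80 uM final) in citrate/phosphate pH 5.9 with 10mM sodium taurocholate, 0.01% tween-20; 40 min RT, NaOH/glycine stop; fluorescence Ex 365/Em 440; AC50 from a titration from 0.6 nM upwards.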

[2] = AP1 Signaling Pathway (AID 357); details: ME-180 AP-1-bla reporter, EGF-induced, beta-lactamase ratio, 5 h; at 7.69 µM (top of the series) unless noted;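 note: ME-180 reporter cells stimulated with EGF at its EC50 level; % is set by controls: 0 for no effect and ±100 for the full control effect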
Method in brief: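 Titration-series screen for positive or negative modulators of EC50 EGF-induced signaling in ME-180 cells carrying an AP-1-driven beta-lactamase reporter. After 5 hours at 37 degrees Celsius, CCF4 460nm/530nm emission ratio gave %Activity; AC50 values derived.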

[3] = target: Cytochrome P450 1A2 (Homo sapiens) (UniProt P05177); test: p450-cyp1a2 (AID 410; calls by dose curve; note: potency is the fitted concentration of half-maximal effect;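 for activity change, negative = inhibition: -100% = full effect of reference inhibitor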); details: recombinant CYP1A2, luciferin-ME demethylation, luminescence; series mostly up to 57 µM
Method in brief: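 O-Demethylation of luciferin 6' methyl ether by human CYP1A2 is monitored as luciferase luminescence. Substrate sits at Km (100uM); enzyme is 20nM. Values are scaled to 57 uM furafylline as maximal inhibition.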

[4] = NFAT Signaling Pathway (AID 444); details: Jurkat NFAT-bla M1, carbachol, beta-lactamase ratio, 5 h; at 7.69 µM (top of the series) unless noted;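 note: carbachol stimulus at about its EC50 of 1 µM final; % is set by controls: 0 for no effect and ±100 for the full control effect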
Method in brief: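 Jurkat cells carrying an NFAT-driven β-lactamase reporter and co-transfected muscarinic M1 receptor were treated with compound plus carbachol (1 uM final, an EC50 level) for 5 h at 37 °C. CCF4 loading followed for 1 h at RT; 460/530 nm ratio gave %activity.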

[5] = Stat Signaling Pathway (AID 446); details: ME-180 (cervical carcinoma) SIE beta-lactamase reporter, IL-6 stimulated, 5 h; at 7.69 µM (top of the series) unless noted;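 note: ME-180 cervical cancer cells given 40 pM IL-6 alongside compound; SIE-controlled beta-lactamase reporter measured as 460/530 nm FRET emission ratio; % is set by controls: 0 for no effect and ±100 for the full control effect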
Method in brief: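 Compound effects on IL-6-induced STAT reporter activity were measured in ME-180 cells. After overnight culture, cells were co-treated with 40 pM IL-6 for 5 hrs before beta-lactamase substrate loading at room temperature.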

[6] = target: Glucocorticoid receptor (Homo sapiens) (UniProt P04150); test: GR-EFC Redistribution (AID 451; calls by dose curve; note: potency is the fitted concentration of half-maximal effect); details: CHO-K1 GR-EFC translocation, beta-gal luminescence, 2 h
Method in brief: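 CHO-K1 cells stably expressing nuclear-localized β-gal enzyme acceptor and GR fused C-terminally to the enzyme donor fragment; ligand-driven nuclear translocation restores β-gal by complementation. Compounds titrated up to 46 uM final, 2 h at 37 °C; luminescence read.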

[7] = target: Mitogen-activated protein kinase 10 (Mus musculus) (UniProt Q61831); test: JNK3 AlphaScreen Assay (AID 530); details: JNK3 lysate, c-Jun phosphorylation; series mostly up to 57.1 µM;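 note: kinase came from lysate of stimulated human HepG2 cells; signal reports phosphorylation of biotinylated GST-cJun 1-79 at Ser73 with 10 µM ATP; % is set by controls: 0 for no effect and ±100 for the full control effect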
Method in brief: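 Phosphorylation of biotinylated GST-cJun(1-79) at Ser73 is measured by AlphaScreen proximity luminescence. Enzyme is JNK3 in HepG2 lysates activated with interleukin-1beta and tumor necrosis factor alpha; ATP is 10 uM final.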

[8] = target: 3',5'-cyclic-AMP phosphodiesterase 4B (Homo sapiens) (UniProt Q07343); test: qHTS Assay for Inhibitors of PDE-IV (AID 607; active = well fitted activation curve with a large enough effect in the main read-out, with a control signal flat, not every such curve was filed as active; note: % of control where 0% means no effect); details: HEK293 ACTOne CNG channel cells, membrane potential fluorescence; series mostly up to 22.9 µM
Method in brief: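 ACTOne HEK293 cells carry a modified cAMP-gated CNG channel and express endogenous PDE4; plated 1000 cells/well, compounds up to 22.9 uM final. Membrane-potential dye fluorescence (ex 535/em 590) was read; parental cells received 10 uM forskolin + 100 uM RO 20-1724.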

[9] = qHTS Assay for Lipid Storage Modulators (AID 1519; calls by dose curve); details: Drosophila S3 cells, BODIPY lipid droplet/cell ratio, laser cytometry, cells loaded with oleic acid; for activity change, negative = inhibition: at 57.5 µM (top of the series)
Method in brief: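 Cells seeded at 5,000 per well were treated with compounds over a concentration series and loaded with oleic acid (400 uM, as added). Lipid droplet fluorescence (488 nm excitation, 500-530 nm channel) was read by laser-scanning cytometry and normalized to 20 uM Triacsin C.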

[10] = Primary qHTS for small molecule stabilizers of the endoplasmic reticulum resident proteome: Secreted ER Calcium Modulated Protein (SERCaMP) assay (AID 1508630; active = well fitted curve in the direction sought with a large enough effect; an effect the other way counts as inactive or inconclusive; note: % is set by controls: 0 for no effect and ±100 for the full control effect); details: SH-SY5Y GLuc-SERCaMP (Gaussia luciferase released on ER calcium loss) secretion, thapsigargin, luminescence; series mostly up to 38.4 µM
Method in brief: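 The SH-SY5Y reporter protocol was run at 3 concentrations up to 38.3 uM (primary) or 11 concentrations (follow-up): 16 h compound, 100 nM thapsigargin for 4 h, then extracellular luciferase luminescence.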

[11] = target: Cytochrome P450 2C9 (Homo sapiens) (UniProt P11712); test: qHTS Assay for Inhibitors and Substrates of Cytochrome P450 2C9 (AID 883; active = well fitted curve in the direction sought with a large enough effect; an effect the other way counts as inactive or inconclusive; note: potency is the fitted concentration of half-maximal effect; nearly all actives have a fitted effect of over 60% in size); details: recombinant CYP2C9, luciferin-H luminescence, 60 min; series mostly up to 57.1 µM
Method in brief: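 A luminogenic readout tracked human CYP2C9 (10nM) converting deoxyluciferin (100uM, at KM) in 25mM KPO4 during 60 min at 37C with regenerated NADPH. Values normalized to 57uM sulphaphenazole as complete inhibition.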

[12] = target: Cytochrome P450 3A4 (Homo sapiens) (UniProt P08684); test: qHTS Assay for Activators of Cytochrome P450 3A4 (AID 885; active = well fitted curve in the direction sought with a large enough effect; an effect the other way counts as inactive or inconclusive; note: nearly all actives have a fitted effect of over 65% in size); details: recombinant CYP3A4, Luciferin-PPXE luminescence, 60 min; series mostly up to 57.1 µM
Method in brief: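 CYP3A4 activity: Luciferin-PPXE O-dealkylation, 25uM substrate, 200mM KPO4, RT throughout. Read-out is luciferase luminescence; higher values reflect activation.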

[13] = measured here: cell count channel max response
[14] = measured here: lipid channel max response

Cytochrome P450 1A2 (Homo sapiens), sequence (P05177 whole entry, looked up): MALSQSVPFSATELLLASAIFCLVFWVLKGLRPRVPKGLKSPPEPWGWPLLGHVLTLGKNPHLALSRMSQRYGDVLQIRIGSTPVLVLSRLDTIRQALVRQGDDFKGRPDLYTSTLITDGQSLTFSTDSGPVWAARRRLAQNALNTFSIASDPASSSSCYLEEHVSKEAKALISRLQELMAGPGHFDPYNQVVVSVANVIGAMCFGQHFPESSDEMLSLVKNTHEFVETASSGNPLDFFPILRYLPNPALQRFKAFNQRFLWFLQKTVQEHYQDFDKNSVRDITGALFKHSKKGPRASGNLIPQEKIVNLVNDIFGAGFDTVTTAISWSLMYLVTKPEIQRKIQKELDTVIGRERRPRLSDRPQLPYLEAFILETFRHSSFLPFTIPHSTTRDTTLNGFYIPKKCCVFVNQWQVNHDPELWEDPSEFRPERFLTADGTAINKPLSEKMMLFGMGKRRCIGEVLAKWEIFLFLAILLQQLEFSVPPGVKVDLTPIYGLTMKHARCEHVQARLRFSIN
Lysosomal acid glucosylceramidase (Homo sapiens), sequence (P04062 whole entry, looked up): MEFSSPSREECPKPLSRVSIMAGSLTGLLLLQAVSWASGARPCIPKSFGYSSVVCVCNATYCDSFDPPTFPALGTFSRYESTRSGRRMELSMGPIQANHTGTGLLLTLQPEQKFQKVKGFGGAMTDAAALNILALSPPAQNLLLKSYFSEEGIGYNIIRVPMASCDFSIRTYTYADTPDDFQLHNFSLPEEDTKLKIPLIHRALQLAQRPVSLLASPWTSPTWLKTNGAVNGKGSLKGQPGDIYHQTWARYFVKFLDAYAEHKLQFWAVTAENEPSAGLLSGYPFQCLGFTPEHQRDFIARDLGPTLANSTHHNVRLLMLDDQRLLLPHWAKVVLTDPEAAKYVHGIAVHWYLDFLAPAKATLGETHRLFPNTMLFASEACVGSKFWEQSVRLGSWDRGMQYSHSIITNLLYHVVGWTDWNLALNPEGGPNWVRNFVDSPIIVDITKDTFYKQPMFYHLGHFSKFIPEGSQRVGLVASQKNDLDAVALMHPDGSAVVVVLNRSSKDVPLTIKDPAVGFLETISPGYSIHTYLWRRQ
Glucocorticoid receptor (Homo sapiens), sequence (P04150 whole entry, looked up, the tested form may be a part): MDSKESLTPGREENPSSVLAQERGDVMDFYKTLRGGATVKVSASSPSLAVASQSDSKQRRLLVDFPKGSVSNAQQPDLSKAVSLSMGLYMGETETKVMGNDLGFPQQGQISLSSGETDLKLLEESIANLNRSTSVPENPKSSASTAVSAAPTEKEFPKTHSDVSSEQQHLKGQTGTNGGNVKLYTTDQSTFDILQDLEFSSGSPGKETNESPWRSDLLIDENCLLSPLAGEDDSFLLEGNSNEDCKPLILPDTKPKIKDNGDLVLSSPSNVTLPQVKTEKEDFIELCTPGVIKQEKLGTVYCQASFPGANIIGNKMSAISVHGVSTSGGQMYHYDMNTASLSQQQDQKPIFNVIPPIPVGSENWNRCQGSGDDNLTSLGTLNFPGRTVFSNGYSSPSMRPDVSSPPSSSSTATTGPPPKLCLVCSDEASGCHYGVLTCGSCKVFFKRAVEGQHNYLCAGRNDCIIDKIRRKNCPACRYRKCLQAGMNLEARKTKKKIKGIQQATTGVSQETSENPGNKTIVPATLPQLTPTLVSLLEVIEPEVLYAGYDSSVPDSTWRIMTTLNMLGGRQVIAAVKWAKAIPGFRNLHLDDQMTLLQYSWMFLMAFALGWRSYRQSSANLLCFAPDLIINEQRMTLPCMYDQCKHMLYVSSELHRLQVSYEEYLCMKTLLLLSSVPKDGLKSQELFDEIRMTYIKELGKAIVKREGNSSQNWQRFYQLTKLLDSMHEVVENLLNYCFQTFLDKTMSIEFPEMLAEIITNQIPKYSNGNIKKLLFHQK
3',5'-cyclic-AMP phosphodiesterase 4B (Homo sapiens), sequence (Q07343 whole entry, looked up): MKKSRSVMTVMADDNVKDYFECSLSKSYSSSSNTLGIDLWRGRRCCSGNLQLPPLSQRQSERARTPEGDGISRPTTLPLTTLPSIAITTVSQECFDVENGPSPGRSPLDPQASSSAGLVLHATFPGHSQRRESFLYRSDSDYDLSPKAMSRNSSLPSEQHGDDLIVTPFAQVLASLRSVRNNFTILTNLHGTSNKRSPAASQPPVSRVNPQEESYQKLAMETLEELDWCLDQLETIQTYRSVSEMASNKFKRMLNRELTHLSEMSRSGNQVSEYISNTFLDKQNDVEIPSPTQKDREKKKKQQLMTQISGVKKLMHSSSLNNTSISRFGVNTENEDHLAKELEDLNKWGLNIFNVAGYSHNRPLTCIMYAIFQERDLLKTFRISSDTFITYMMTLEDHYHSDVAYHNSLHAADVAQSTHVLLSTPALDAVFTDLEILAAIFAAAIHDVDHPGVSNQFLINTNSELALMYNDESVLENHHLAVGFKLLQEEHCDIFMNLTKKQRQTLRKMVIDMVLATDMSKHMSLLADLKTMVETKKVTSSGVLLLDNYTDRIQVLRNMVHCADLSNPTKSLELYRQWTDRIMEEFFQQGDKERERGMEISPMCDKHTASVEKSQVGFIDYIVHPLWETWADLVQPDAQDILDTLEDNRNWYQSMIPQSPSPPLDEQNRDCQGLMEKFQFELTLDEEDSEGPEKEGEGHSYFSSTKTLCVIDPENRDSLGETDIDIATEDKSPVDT
Cytochrome P450 3A4 (Homo sapiens), sequence (P08684 whole entry, looked up): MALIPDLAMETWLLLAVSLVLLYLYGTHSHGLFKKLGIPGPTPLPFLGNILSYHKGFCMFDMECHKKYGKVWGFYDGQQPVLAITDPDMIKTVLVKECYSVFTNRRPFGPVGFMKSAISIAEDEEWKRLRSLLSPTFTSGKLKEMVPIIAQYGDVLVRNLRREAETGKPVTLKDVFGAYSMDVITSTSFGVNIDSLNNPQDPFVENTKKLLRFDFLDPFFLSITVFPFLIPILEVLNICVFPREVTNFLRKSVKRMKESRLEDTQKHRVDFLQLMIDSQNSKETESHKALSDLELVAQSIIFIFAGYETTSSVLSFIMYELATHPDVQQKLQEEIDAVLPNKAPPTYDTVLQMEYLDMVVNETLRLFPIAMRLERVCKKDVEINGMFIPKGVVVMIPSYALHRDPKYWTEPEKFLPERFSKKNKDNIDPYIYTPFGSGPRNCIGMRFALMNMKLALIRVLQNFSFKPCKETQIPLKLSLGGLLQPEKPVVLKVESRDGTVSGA
Cytochrome P450 2C9 (Homo sapiens), sequence (P11712 whole entry, looked up): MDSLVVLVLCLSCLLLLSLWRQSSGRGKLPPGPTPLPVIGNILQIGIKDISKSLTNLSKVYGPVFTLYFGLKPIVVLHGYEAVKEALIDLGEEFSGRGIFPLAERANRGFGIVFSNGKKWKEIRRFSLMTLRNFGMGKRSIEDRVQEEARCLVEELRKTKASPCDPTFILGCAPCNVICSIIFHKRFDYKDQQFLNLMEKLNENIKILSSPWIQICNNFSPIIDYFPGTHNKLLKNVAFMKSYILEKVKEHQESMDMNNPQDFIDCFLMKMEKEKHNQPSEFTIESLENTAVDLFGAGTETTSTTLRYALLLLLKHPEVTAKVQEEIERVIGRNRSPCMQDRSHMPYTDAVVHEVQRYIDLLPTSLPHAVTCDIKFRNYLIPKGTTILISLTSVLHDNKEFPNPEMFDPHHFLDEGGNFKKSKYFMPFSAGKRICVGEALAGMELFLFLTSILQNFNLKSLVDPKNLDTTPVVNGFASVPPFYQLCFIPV

SMILES | Potency [1] | activity change, negative = inhibition [2] | Potency [3] | activity change, negative = inhibition [4] | activity, negative = inhibition [5] | Potency [6] | outcome [7] | Potency [8] | activity change, negative = inhibition [9] | max response [9, 13] | max response [9, 14] | Potency [10] | Potency [11] | Potency [12]
COc1ccc(C(=O)N2CCC3(CC2)CN(C(=O)NC(C)C)C3)cc1 | > 11.4 µM (inactive) | -5.05% (inactive) | inactive | 12.7% (inactive) | 0.0305% (inactive) | > 46 µM (inactive) | inactive | inactive | -0.224% (inactive) | -1.09% | 0.517% | inactive | – | –
O=C(c1csnn1)N1CCC2(CCCN(c3ccccc3)C2)CC1 | > 11.4 µM (inactive) | -2.99% (inactive) | inactive | 1.2% (inactive) | -8.69% (inactive) | > 46 µM (inactive) | inactive | inactive | -0.699% (inactive) | 7.99% | 11.5% | inactive | 7.94 µM (active) | inactive
COc1ccc(NC(=O)N2CC3(CCN(C(=O)c4cccn4C)CC3)C2)cc1 | > 11.4 µM (inactive) | -10.5% (inactive) | inactive | 14.9% (inactive) | -11.3% (inactive) | > 46 µM (inactive) | inactive | inactive | 6.73% (inactive) | 8.75% | 21.6% | inactive | – | –
CC(C)NC(=O)N1CC[C@@]2(CCCN(C(=O)c3cccn3C)C2)C1 | > 11.4 µM (inactive) | 12.3% (inactive) | inactive | -8.88% (inactive) | -1.46% (inactive) | > 46 µM (inactive) | inactive | inactive | 3.5% (inactive) | -17.7% | -8.74% | inactive | – | –
O=C(c1csnn1)N1CCC2(CC1)CCN(c1ncccn1)CC2 | > 11.4 µM (inactive) | -14.3% (inactive) | inactive | 1.39% (inactive) | -5.07% (inactive) | > 46 µM (inactive) | inactive | inactive | 4.97% (inactive) | -0.155% | 6.88% | inactive | – | –
O=C(Nc1ccccc1)N1CCC2(CC1)CCN(C(=O)c1cnccn1)CC2 | > 11.4 µM (inactive) | -8.59% (inactive) | inactive | 11.9% (inactive) | 2.97% (inactive) | > 46 µM (inactive) | inactive | inactive | 6.14% (inactive) | 7.98% | 21.7% | inactive | – | –
COCC(=O)N1CCC[C@@]2(CCN(C(=O)Nc3ccc(OC)cc3)C2)C1 | > 11.4 µM (inactive) | -7.62% (inactive) | inactive | 11.4% (inactive) | 6.35% (inactive) | > 46 µM (inactive) | inactive | inactive | 0.357% (inactive) | 1.93% | 5.76% | inactive | – | –
COC(=O)N1CCC2(CCN(C(=O)NC(C)C)CC2)CC1 | > 11.4 µM (inactive) | -1.37% (inactive) | 20 µM (active) | -29.8% (inactive) | -1.69% (inactive) | > 46 µM (inactive) | inactive | inactive | 2.86% (inactive) | 7.58% | 13.7% | inactive | – | –
FC(F)(F)c1cc(CN2CC3(CCNCC3)C2)cc(C(F)(F)F)c1 | > 11.4 µM (inactive) | -6.77% (inactive) | inactive | 10.6% (inactive) | 3.31% (inactive) | > 46 µM (inactive) | inactive | inactive | -2.16% (inactive) | -18% | -13.5% | inactive | – | –
Cn1cccc1C(=O)N1CCC2(CC1)CN(C(=O)Nc1ccccc1)C2 | > 11.4 µM (inactive) | -4.26% (inactive) | inactive | 8.61% (inactive) | -5.03% (inactive) | > 46 µM (inactive) | inactive | inactive | 5.97% (inactive) | 8.17% | 14.5% | inactive | – | –
O=C(Nc1cccc(F)c1)N1CC2(CCN(S(=O)(=O)c3ccccc3)CC2)C1 | > 11.4 µM (inactive) | -8.31% (inactive) | inactive | 22.6% (inactive) | -14.1% (inactive) | > 46 µM (inactive) | inactive | inactive | -4.83% (inactive) | -8.16% | -11.8% | inactive | – | –
O=C(c1csnn1)N1CCC2(CCCN(Cc3cc(C(F)(F)F)cc(C(F)(F)F)c3)C2)CC1 | > 11.4 µM (inactive) | 10.6% (inactive) | 12.6 µM (active) | 10.5% (inactive) | 3.73% (inactive) | > 46 µM (inactive) | inactive | inactive | -5.5% (inactive) | 21.4% | 17.2% | inactive | – | –
COc1ccc(NC(=O)N2CC3(CCN(C(=O)c4ccco4)CC3)C2)cc1 | > 11.4 µM (inactive) | -4.09% (inactive) | inactive | 3.69% (inactive) | -3.56% (inactive) | > 46 µM (inactive) | inactive | inactive | 5.26% (inactive) | 0.813% | 8.8% | inactive | – | –
CS(=O)(=O)N1CCC2(CC1)CN(C(=O)Nc1ccccc1)C2 | > 11.4 µM (inactive) | -5.74% (inactive) | inactive | 11.2% (inactive) | 8.65% (inactive) | > 46 µM (inactive) | inactive | inactive | 4.59% (inactive) | 6.27% | 16.7% | inactive | – | –
